MITF primary: inhibitors of human MITF | AID 1259374 | AlphaScreen MITF homodimerization, bead proximity signal | O75030 | 650,000 compounds, 0.91% hits | inhibition, % at 2.6 µM; in the data active = inhibition above about 50%;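 note: 0% = vehicle wells with protein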
FBW7 activator: human FBW7 E3 ligase activation, primary screen; normalized activity (activation), % at 26.1 µM; 650,000 compounds, 0.13% hits; AID 1259310; Q969H0; AlphaScreen FBW7–phospho-cyclin E peptide binding, activator screen; in the data active = normalized activity above about 1.9%;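 note: purified mutant Fbw7 with reduced substrate affinity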
Target sequence (Q969H0 whole entry, looked up): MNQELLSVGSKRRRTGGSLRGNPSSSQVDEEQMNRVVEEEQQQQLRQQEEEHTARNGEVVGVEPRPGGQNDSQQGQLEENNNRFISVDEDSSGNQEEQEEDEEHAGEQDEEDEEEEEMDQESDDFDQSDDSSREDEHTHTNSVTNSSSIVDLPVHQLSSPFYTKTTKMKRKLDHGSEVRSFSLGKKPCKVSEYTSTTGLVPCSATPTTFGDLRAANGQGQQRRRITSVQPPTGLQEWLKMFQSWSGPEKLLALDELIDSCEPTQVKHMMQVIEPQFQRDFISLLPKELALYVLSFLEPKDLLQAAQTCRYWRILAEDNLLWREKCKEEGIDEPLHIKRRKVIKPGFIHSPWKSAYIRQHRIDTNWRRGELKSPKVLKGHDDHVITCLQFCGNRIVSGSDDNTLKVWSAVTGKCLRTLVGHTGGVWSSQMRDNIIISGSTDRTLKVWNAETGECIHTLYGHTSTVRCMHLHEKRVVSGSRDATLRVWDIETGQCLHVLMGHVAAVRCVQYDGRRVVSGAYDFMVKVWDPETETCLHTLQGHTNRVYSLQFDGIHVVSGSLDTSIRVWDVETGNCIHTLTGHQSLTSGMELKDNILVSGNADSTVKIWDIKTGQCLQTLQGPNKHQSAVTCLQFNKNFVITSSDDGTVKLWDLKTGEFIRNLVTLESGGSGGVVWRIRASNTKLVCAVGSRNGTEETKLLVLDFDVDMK
TEAD-YAP block: TEAD-YAP interaction inhibition; 640,000 compounds, 1.4% hits; inhibition, % at 9.12 µM; HEK-TIYL cells, TEAD-Gal4/YAP UAS-luciferase luminescence; AID 1259422; in the data active = inhibition above about 32%;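 note: 0% = median of test compound wells and 100% = reference inhibitor wells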
GPR151 activ: activators of human GPR151 | Q8TDV0 | PathHunter beta-arrestin GPR151 cells, luminescence | activation, % at 11.2 µM | 650,000 compounds, 1% hits; in the data active = activation above about 4.9%;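 note: 0% = median of compound wells and 100% = cells with positive control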
MITF confirm: human MITF inhibition, confirmation; shares compounds with MITF primary; AlphaScreen MITF homodimerization, biotin/His-MITF beads; inhibition, % at 2.6 µM; 4,700 compounds, 16% hits; AID 1259372;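 active = inhibition above a cutoff derived from the DMSO control wells, cut at about 28% in these data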;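 note: 0% = MITF dimer wells with DMSO only; inhibitors lower the bead chemiluminescence by keeping MITF from dimerizing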
AlphaScreen intf2: counter-screen: compounds optically interfering with AlphaScreen. shares compounds with MITF primary. LysRS AlphaScreen counterscreen, signal interference, triplicate. inhibition, % at 2.6 µM. 4,700 compounds, 7.6% hits. AID 1259376;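 active = inhibition above a cutoff derived from the DMSO control wells, cut at about 30% in these data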
* = called active by the depositor. Compounds with a hit are over-represented: about 3.4% of the library has one in this group of screens.

NC(=S)N/N=C/c1ccccc1OC(=O)c1cc([N+](=O)[O-])cc([N+](=O)[O-])c1 was read as MITF primary 59.4*, FBW7 activator -0.1, TEAD-YAP block 2.7, GPR151 activ -1.4, MITF confirm 29.8* and AlphaScreen intf2 53.2*.
`O=C(O)CCc1ccc(-c2cnn3c(NCc4ccccn4)ccnc23)cc1` gave MITF primary 24.2, FBW7 activator -0.9, TEAD-YAP block 13.9 and GPR151 activ -1.2.
CC(C)(C)c1ccc(OCc2nnc(SCC(=O)NCc3ccccc3)n2-c2ccccc2)cc1 was read as MITF primary 11.7, FBW7 activator 0.1, TEAD-YAP block 0.2 and GPR151 activ -0.7.
`Cc1ccccc1CN1CCN(C(=O)C(c2ccccc2)c2ccccc2)CC1` gave MITF primary 37.9, FBW7 activator 0.0, TEAD-YAP block 1.5 and GPR151 activ -0.6.
Screening CCn1c2ccccc2c2cc(CN3CCN(Cc4ccccc4Br)CC3)ccc21 returned MITF primary 75.7*, FBW7 activator -0.2, TEAD-YAP block -0.2, GPR151 activ -0.4, MITF confirm 16.0 and AlphaScreen intf2 16.4.
O=S(=O)(c1ccc(Cl)cc1)N1CCN(Cc2cccc(F)c2)CC1 was read as MITF primary 63.8*, FBW7 activator -0.2, TEAD-YAP block -7.2, GPR151 activ -1.3, MITF confirm -2.3 and AlphaScreen intf2 7.2.
Cc1cc(=O)[nH]c(N/N=C/c2cccc(Cl)c2Cl)n1 was read as MITF primary 79.2*, FBW7 activator 0.6, TEAD-YAP block 0.9, GPR151 activ -1.5, MITF confirm -2.7 and AlphaScreen intf2 6.6.
Screening COc1ccc(C2=Nc3ccccc3N=C(c3cc(OC)ccc3O)C2)cc1 returned MITF primary 17.4, FBW7 activator 0.0, TEAD-YAP block -27.0 and GPR151 activ -1.3.
For O=C1CCN(Cc2cc(F)cc(F)c2)CCN1Cc1ccc(Cl)nc1 the results were MITF primary 0.2, FBW7 activator -0.2, TEAD-YAP block -4.8 and GPR151 activ -0.3.
`CCc1ccc(NC(=O)CSC2=C(C#N)C(c3cccs3)C(C(=O)Nc3ccccc3)=C(C)N2)cc1` (configuration not stated) gave MITF primary 57.0*, FBW7 activator 0.1, TEAD-YAP block 11.0, GPR151 activ -0.5, MITF confirm 3.2 and AlphaScreen intf2 1.8.
For CCCOC(=O)c1c(N)sc2c1CCC(C)C2 (configuration not stated) the results were MITF primary 0.6, FBW7 activator 0.0, TEAD-YAP block -8.6 and GPR151 activ 0.7.
OC(CN1CCOCC1)CN1CCN(Cc2ccc3c(c2)OCO3)CC1 (configuration not stated) was read as MITF primary 76.2*, FBW7 activator 0.1, TEAD-YAP block -0.9, GPR151 activ 0.4, MITF confirm 6.7 and AlphaScreen intf2 9.7.
`O=[N+]([O-])c1cccc(CN2CCN(S(=O)(=O)c3ccc(F)cc3)CC2)c1` gave MITF primary 57.2*, FBW7 activator 0.4, TEAD-YAP block -6.3, GPR151 activ 0.2, MITF confirm 11.1 and AlphaScreen intf2 16.4.
Screening Cc1cc(C)c(C)c(S(=O)(=O)N2CCN(CC(O)COCc3ccco3)CC2)c1C (configuration not stated) returned MITF primary 51.4*, FBW7 activator -0.1, TEAD-YAP block -2.9, GPR151 activ -0.6, MITF confirm 6.7 and AlphaScreen intf2 11.8.
`CCCS(=O)(=O)N1CCN(Cc2ccc3c(c2)OCO3)CC1` gave MITF primary 53.3*, FBW7 activator 0.0, TEAD-YAP block -5.7, GPR151 activ -0.8, MITF confirm 10.1 and AlphaScreen intf2 17.9.
`COc1cc(C2C(C(N)=O)=C(C)Nc3ncnn32)cc(OC)c1OC` (configuration not stated) gave MITF primary -0.7, FBW7 activator 0.0, TEAD-YAP block 5.8 and GPR151 activ 0.7.
CC(C(=O)N(C)Cc1ccccc1)N1CCN(C/C=C/c2ccccc2)CC1 (configuration not stated) was read as MITF primary 59.1*, FBW7 activator -0.3, TEAD-YAP block -5.2, GPR151 activ -1.1, MITF confirm 9.1 and AlphaScreen intf2 16.2.
Screening COC(=O)c1c(NC(=O)/C=C/C(=O)O)sc2c1CCCCC2 returned MITF primary 1.6, FBW7 activator -0.2, TEAD-YAP block 29.9 and GPR151 activ 1.4.
CC1CCCCN1CC(=O)Nc1ccccc1N1CCCCC1 (configuration not stated) was read as MITF primary 52.5*, FBW7 activator -0.1, TEAD-YAP block -5.0, GPR151 activ 0.9, MITF confirm 6.4 and AlphaScreen intf2 11.7.
`COc1ccc(/C(C)=N/NC(=O)Cc2ccccc2)c(OC)c1` gave MITF primary -4.8, FBW7 activator 0.6, TEAD-YAP block -16.0 and GPR151 activ -0.1.
`O=C(/C=C/c1cccs1)NCCc1ccncc1` gave MITF primary 8.7, FBW7 activator 0.0, TEAD-YAP block -5.2 and GPR151 activ 0.1.
Screening COc1ccc(NC(C)=O)cc1NC(C)c1nc2sc3c(c2c(=O)[nH]1)CCC(C)C3 (configuration not stated) returned MITF primary -4.7, FBW7 activator -0.1, TEAD-YAP block -12.0 and GPR151 activ -0.9.
Screening O=C(CNCCc1ccc(Cl)cc1)Nc1ccccc1N1CCOCC1 returned MITF primary 64.8*, FBW7 activator -0.1, TEAD-YAP block -12.7, GPR151 activ -0.4, MITF confirm -0.9 and AlphaScreen intf2 18.2.
For c1ccc(CN2CCN(Cc3cccnc3)CC2)nc1 the results were MITF primary 74.1*, FBW7 activator -0.2, TEAD-YAP block 0.0, GPR151 activ 0.4, MITF confirm -18.3 and AlphaScreen intf2 -0.7.
Screening Cc1cc(Nc2ccc(F)cc2F)n2nc(C)nc2n1 returned MITF primary 3.7, FBW7 activator -0.2, TEAD-YAP block -8.0 and GPR151 activ 0.7.
Screening COc1ccc(CCNC(=O)CC2C(=O)NCCN2Cc2ccc(C)cc2)c(OC)c1 (configuration not stated) returned MITF primary -4.6, FBW7 activator 0.4, TEAD-YAP block -5.2 and GPR151 activ 3.0.
O=C(/C=C/c1ccccc1)NCc1ccc(Cl)cc1 was read as MITF primary 52.0*, FBW7 activator 0.2, TEAD-YAP block -2.3, GPR151 activ 0.1, MITF confirm 3.9 and AlphaScreen intf2 -1.9.
Screening O=C1C(C=Nc2ccc(F)cc2)=C(O)c2ccccc21 returned MITF primary 3.8, FBW7 activator 0.0, TEAD-YAP block 11.8 and GPR151 activ -1.6.
Screening O=C(CNCCN1CCOCC1)Nc1sc2c(c1C(=O)c1ccccc1)CCCC2 returned MITF primary 74.5*, FBW7 activator -0.7, TEAD-YAP block 5.7, GPR151 activ 0.2, MITF confirm -2.6 and AlphaScreen intf2 23.7.
`COc1cccc(C2=CC(c3ccccc3C)n3ncnc3N2)c1` (configuration not stated) gave MITF primary 0.0, FBW7 activator -0.2, TEAD-YAP block 4.4 and GPR151 activ -0.2.
For CC1=CC(C)(C)N(C(=O)CNCCCN2CCOCC2)c2cc(C)ccc21 the results were MITF primary 55.9*, FBW7 activator 0.1, TEAD-YAP block -1.2, GPR151 activ -1.0, MITF confirm 6.1 and AlphaScreen intf2 16.9.
O=C(Nc1ccc2c(c1)OCCO2)c1ccccc1 was read as MITF primary 10.0, FBW7 activator 0.1, TEAD-YAP block 11.8 and GPR151 activ -0.5.
COCCNC(=O)c1cnc2scc(C)n2c1=O was read as MITF primary 75.6*, FBW7 activator 0.1, TEAD-YAP block 5.7, GPR151 activ 0.8, MITF confirm 7.0 and AlphaScreen intf2 6.7.
For O=C(CNCc1ccco1)NCc1ccc2c(c1)OCO2 the results were MITF primary 66.5*, FBW7 activator -0.1, TEAD-YAP block 1.5, GPR151 activ -0.2, MITF confirm 9.5 and AlphaScreen intf2 21.4.

Bioassay records deposited in PubChem by The Scripps Research Institute Molecular Screening Center.
